Results filed as inconclusive are left out. Where a call stands in place of a potency, no number is given. Calls of active or inactive are those of the source. Calls follow the shape of the dose curve; as a rule, active = well fitted curve in the direction sought with a large enough effect; inconclusive = small, poorly fitted or top-dose-only effect, or another doubt; inactive = no such curve, though single readings can be large; an effect the other way counts as inactive or inconclusive.
Assays:
[1] = molecular target: Glutathione peroxidase 1 (Homo sapiens) (UniProt P07203); assay: Primary qHTS Assay for Inhibitors of Recombinant Selenoprotein Glutathione Peroxidase 1 (GPX1) (AID 1845191); also: nearly all actives have a fitted effect of over 65% in size; also: potency is read from the fitted curve at half-maximal effect
Chain of Glutathione peroxidase 1 (Homo sapiens) (P07203 whole entry, looked up): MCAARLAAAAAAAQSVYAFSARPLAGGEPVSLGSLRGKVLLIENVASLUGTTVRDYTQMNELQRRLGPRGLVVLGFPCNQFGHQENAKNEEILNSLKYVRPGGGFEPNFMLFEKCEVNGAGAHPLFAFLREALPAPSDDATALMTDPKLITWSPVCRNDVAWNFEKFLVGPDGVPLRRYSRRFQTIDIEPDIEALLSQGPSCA
How it was run: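 10 nM GPX1 + cpd, 30 min RT; start w/ 1 mM GSH, 0.5 mM cumene hydroperoxide, 0.5 mM NADPH, 100 nM GR, 0.01% BSA; buffer 50 mM Tris-HCl pH 7.5, 2 mM EDTA, 150 mM NaCl; Fl 340/450, 0 & 15 min.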

[2] = molecular target: Phospholipid hydroperoxide glutathione peroxidase GPX4 (Homo sapiens) (UniProt P36969); assay: Primary qHTS Assay for Inhibitors of Recombinant Selenoprotein Glutathione Peroxidase 4 (GPX4) (AID 1845192); also: nearly all actives have a fitted effect of over 65% in size
Chain of Phospholipid hydroperoxide glutathione peroxidase GPX4 (Homo sapiens) (P36969 whole entry, looked up): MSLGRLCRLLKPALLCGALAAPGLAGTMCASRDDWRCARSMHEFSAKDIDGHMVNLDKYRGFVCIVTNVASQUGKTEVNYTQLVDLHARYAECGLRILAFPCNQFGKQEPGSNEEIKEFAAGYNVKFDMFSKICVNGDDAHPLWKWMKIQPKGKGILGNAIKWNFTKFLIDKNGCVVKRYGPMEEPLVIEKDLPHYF
How it was run: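 NADPH consumption, followed by fluorescence at 340/450 nm between 0 and 15 min, reports GPX4 activity via coupled glutathione reductase (100 nM). Enzyme 200 nM was pre-exposed to compound 30 min; 0.5 mM cumene hydroperoxide and 1 mM GSH served as substrates.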

[3] = molecular target: Luciferin 4-monooxygenase (Photinus pyralis) (UniProt P08659); assay: Primary firefly luciferase (FLuc) qHTS assay for identification of artifact compounds. (AID 1845220); also: nearly all actives have a fitted effect of over 60% in size
How it was run: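 Compounds sat 15 min at room temperature with 10 uM luciferin and 10 uM ATP (pH 7.6 Tris acetate). Firefly luciferase (10 nM final) was then added, and luminescence was read 5 min later. Data normalized to no-enzyme and DMSO controls were Hill-fitted.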

[4] = tested on: Nanoluciferase (engineered Oplophorus gracilirostris luciferase); assay: Primary Nanoluciferase (NLuc) qHTS assay for identification of artifact compounds. (AID 1845222)
How it was run: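 Luminescence from secreted NLuc (filtered, 1:55-diluted S16 cell medium) read 5 min after Nano-Glo substrate; compounds preincubated 15 min, RT. Hill fits of inhibition normalized to DMSO and no-enzyme.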

[5] = Quantitative High-Throughput drug screen in 47 multiple myeloma cell lines against the NCATS MIPE library collection: Delta47_JCRB cell viability assay (AID 1918925; also: nearly all actives have a fitted effect of over 45% in size; also: potency is read from the fitted curve at half-maximal effect)
How it was run: (§1)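 Relative luminescence from CellTiter-Glo served as the viability signal, referenced to DMSO-treated (100%) and cell-free medium (0%) controls. Treatment lasted 48 hours at 37C with 500 cells per well.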

[6] = Primary fluorescence-based thiol-reactive (MSTI) qHTS assay for identification of artifact compounds. (AID 1845221); also: nearly all actives have a fitted effect of over 65% in size; also: potency is read from the fitted curve at half-maximal effect
How it was run: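 Thiol-reactive compounds detected by quenching of 4 uM MSTI fluorescence (525/598 nm) after 1 h room-temperature dark incubation in PBS pH 7.4, 2% DMSO. qHTS titration; percent inhibition Hill-fitted against Acetyl-MSTI/MSTI controls.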

[7] = Primary redox qHTS assay for identification of artifact compounds. (AID 1845223)
How it was run: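 Amplex Red (25 uM) and HRP (250 mU/mL) in HBSS, with compounds for 15 min, then 250 uM DTT for 30 min, room temperature, dark. Fluorescence 525/598 nm read; normalized to DMSO and 10 uM DA3003; Hill fit.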

[8] = Quantitative High-Throughput drug screen in 47 multiple myeloma cell lines against the NCATS MIPE library collection: Karpas620_DSMZ cell viability assay (AID 1918959); also: nearly all actives have a fitted effect of over 30% in size; also: potency is read from the fitted curve at half-maximal effect
How it was run: (§2)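 Luminescent ATP measurement with CellTiter-Glo gives viability, scaled between DMSO-only wells (100%) and media-only wells (0%). Cells, 500 per well, faced library compounds for 48 hours at 37C.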

[9] = Quantitative High-Throughput drug screen in 47 multiple myeloma cell lines against the NCATS MIPE library collection: JIM3_ECACC cell viability assay (AID 1918963; also: nearly all actives have a fitted effect of over 35% in size; also: potency is read from the fitted curve at half-maximal effect)
How it was run: as §2

[10] = Quantitative High-Throughput drug screen in 47 multiple myeloma cell lines against the NCATS MIPE library collection: INA6_PLB cell viability assay (AID 1918965; also: nearly all actives have a fitted effect of over 55% in size; also: potency is read from the fitted curve at half-maximal effect)
How it was run: (§3)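 Steps: seed 500 cells per well; pin-transfer MIPE 4.0 library; incubate 48 h at 37C, 5% CO2, humidified; add CellTiter-Glo, 5 min room temperature; read luminescence.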

[11] = Quantitative High-Throughput drug screen in 47 multiple myeloma cell lines against the NCATS MIPE library collection: JJN3_DSMZ cell viability assay (AID 1918966; also: potency is read from the fitted curve at half-maximal effect; nearly all actives have a fitted effect of over 50% in size)
How it was run: as §1

[12] = Quantitative High-Throughput drug screen in 47 multiple myeloma cell lines against the NCATS MIPE library collection: ARP1_JJKsccF8 cell viability assay (AID 1918928; also: nearly all actives have a fitted effect of over 40% in size; also: potency is read from the fitted curve at half-maximal effect)
How it was run: (§4)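 ATP readout (CellTiter-Glo), 48 h drug incubation, 37 °C/5% CO2, 500 cells per well; normalisation to DMSO (100%) and media-only (0%) controls.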

[13] = Quantitative High-Throughput drug screen in 47 multiple myeloma cell lines against the NCATS MIPE library collection: KMM1_JCRB cell viability assay (AID 1918960); also: nearly all actives have a fitted effect of over 30% in size; also: potency is read from the fitted curve at half-maximal effect
How it was run: as §4

[14] = Quantitative High-Throughput drug screen in 47 multiple myeloma cell lines against the NCATS MIPE library collection: FR4_PLB cell viability assay (AID 1918924; also: nearly all actives have a fitted effect of over 35% in size; also: potency is read from the fitted curve at half-maximal effect)
How it was run: as §2

[15] = Quantitative High-Throughput drug screen in 47 multiple myeloma cell lines against the NCATS MIPE library collection: EJM_DSMZ cell viability assay (AID 1918926; also: nearly all actives have a fitted effect of over 30% in size; also: potency is read from the fitted curve at half-maximal effect)
How it was run: as §1

[16] = Quantitative High-Throughput drug screen in 47 multiple myeloma cell lines against the NCATS MIPE library collection: AMO1_DSMZ cell viability assay (AID 1918927; also: nearly all actives have a fitted effect of over 30% in size; also: potency is read from the fitted curve at half-maximal effect)
How it was run: as §1

[17] = Quantitative High-Throughput drug screen in 47 multiple myeloma cell lines against the NCATS MIPE library collection: ARD_JJKsccE7 cell viability assay (AID 1918929; also: potency is read from the fitted curve at half-maximal effect)
How it was run: as §1

[18] = Quantitative High-Throughput drug screen in 47 multiple myeloma cell lines against the NCATS MIPE library collection: Karpas417_ECACC cell viability assay (AID 1918961); settings: Karpas417 myeloma viability, CellTiter-Glo ATP luminescence, 48 h; viability (% of DMSO): at 45.8 µM (top of the series); also: potency is read from the fitted curve at half-maximal effect
How it was run: as §3

[19] = Quantitative High-Throughput drug screen in 47 multiple myeloma cell lines against the NCATS MIPE library collection: KHM11_PLB cell viability assay (AID 1918962); also: potency is read from the fitted curve at half-maximal effect; nearly all actives have a fitted effect of over 35% in size
How it was run: as §2

[20] = Quantitative High-Throughput drug screen in 47 multiple myeloma cell lines against the NCATS MIPE library collection: JIM1_ECACC cell viability assay (AID 1918964; also: potency is read from the fitted curve at half-maximal effect)
How it was run: as §1

| Structure (SMILES) | Potency [1] | Potency [2] | Potency [3] | Potency [4] | Potency [5] | Potency [6] | outcome [7] | Potency [8] | Potency [9] | Potency [10] | Potency [11] | Potency [12] | Potency [13] | Potency [14] | Potency [15] | Potency [16] | Potency [17] | Potency [18] | Potency [19] | Potency [20] |
| --- | --- | --- | --- | --- | --- | --- | --- | --- | --- | --- | --- | --- | --- | --- | --- | --- | --- | --- | --- | --- |
| COc1cc(N2CCC(N3CCN(C)CC3)CC2)ccc1Nc1ncc(Cl)c(Nc2ccccc2S(=O)(=O)C(C)C)n1 | inactive | inactive | inactive | inactive | inactive | – | – | – | – | – | – | – | – | – | – | – | – | – | – | – |
| CC(C)n1nc(-c2ccc3oc(N)nc3c2)c2c(N)ncnc21 | inactive | inactive | inactive | inactive | 0.0059 µM (active) | inactive | inactive | 1.18 µM (active) | 0.0074 µM (active) | 0.0093 µM (active) | 0.0074 µM (active) | – | – | – | – | – | – | – | – | – |
| Cc1ccccc1C(C(=O)NC1CCCCC1)N(C(=O)Cn1ccnc1C)c1cccc(F)c1 (stereo not drawn) | inactive | inactive | inactive | inactive | 11.8 µM (active) | inactive | inactive | inactive | inactive | inactive | – | inactive | inactive | – | – | – | – | – | – | – |
| CC(C)C(C)C=CC(C)C1CCC2C3=CC=C4CC(O)CCC4(C)C3CCC21C (stereo not drawn) | inactive | inactive | – | – | inactive | – | – | 18.7 µM (active) | inactive | – | – | inactive | – | inactive | inactive | inactive | inactive | inactive | – | – |
| CN1CCN(CCOc2cc(OC3CCOCC3)c3c(Nc4c(Cl)ccc5c4OCO5)ncnc3c2)CC1 | inactive | inactive | inactive | inactive | – | inactive | – | 18.7 µM (active) | 23.5 µM (active) | 2.96 µM (active) | – | – | 14.8 µM (active) | 18.7 µM (active) | – | 18.7 µM (active) | 18.7 µM (active) | – | 18.7 µM (active) | 20.9 µM (active) |
| O=C1C(Cl)=C(NCCN2CCOCC2)C(=O)c2ncccc21 | 9.16 µM (active) | inactive | – | – | 7.43 µM (active) | – | – | 1.48 µM (active) | 8.33 µM (active) | 2.96 µM (active) | 3.72 µM (active) | 4.69 µM (active) | – | 6.62 µM (active) | 7.43 µM (active) | 2.96 µM (active) | 5.26 µM (active) | 3.32 µM (active) | 9.35 µM (active) | 2.96 µM (active) |
| CCOc1ccc(Nc2nc(-c3c(C)nc4ccccn34)cs2)cc1 | inactive | inactive | inactive | inactive | – | 2.67 µM (active) | inactive | 0.0015 µM (active) | inactive | 0.0026 µM (active) | 5.26 µM (active) | 0.003 µM (active) | 0.001 µM (active) | – | – | 0.001 µM (active) | 0.001 µM (active) | – | 0.0743 µM (active) | – |
